Laboratory results from PubChem BioAssay (NCATS).
Records with an inconclusive call do not appear. A call without a number means that no potency is given here. A number with no mark means an inactive call. Activity calls are given as the source filed them. Unless noted, calls come from the whole dose curve; as a rule, active = well fitted curve in the direction sought with a large enough effect; inconclusive = small, poorly fitted or top-dose-only effect, or another doubt; inactive = no such curve, though single readings can be large; an effect the other way counts as inactive or inconclusive.

Experiments:
[1] = P-glycoprotein substrates identified in KB-8-5-11 adenocarcinoma cell line, qHTS therapeutic library screen (AID 1346987); note: nearly all actives have a fitted effect of over 65% in size; note: potency is the fitted concentration of half-maximal effect; for activity change, negative = cytotoxicity: series mostly up to about 44 µM
Procedure, shortened: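 KB-8-5-11: colchicine-selected sub-line of KB-3-1 over-expressing P-gp; assay medium lacked colchicine. 72 h drug exposure at 37 degree C, CellTiter-Glo.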

[2] = NS1 protein of Zika virus - qHTS assay to identify small molecule inhibitors in human HEK 293 cells (AID 1347053); note: series mostly up to about 46 µM; nearly all actives have a fitted effect of over 55% in size
Procedure, shortened: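 HEK 293; 20 h pre-culture, 37 C/5% CO2; cpd 1 h pre-infection; ZIKV MR766, MOI = 0.5, 24 h, 37 C; TR-FRET NS1 readout (two anti-NS1 Abs); norm. to no-virus vs infected.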

[3] = qHTS of pediatric cancer cell lines to identify multiple opportunities for drug repurposing: Primary screen for TC32 cells (AID 1347089); note: nearly all actives have a fitted effect of over 60% in size
Procedure, shortened: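 In the primary qHTS, MIPE compounds were tested at 11 concentrations (0.78 nM to 46 µM) and NPC compounds at 8 (0.59 nM to 46 µM) on TC32 cells for 48 h. CellTiter-Glo luminescence gave viability.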

[4] = qHTS of pediatric cancer cell lines to identify multiple opportunities for drug repurposing: Primary screen for DAOY cells (AID 1347090); note: series mostly up to about 46 µM; nearly all actives have a fitted effect of over 55% in size
Procedure, shortened: (§1)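 Cell viability, CellTiter-Glo luminescence; 500-1,000 cells/well, 8- or 11-point titration, 48 h compound exposure at 37 degrees C, 5% CO2. Controls: DMSO neutral, bortezomib 2.3 µM final as positive.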

[5] = qHTS of pediatric cancer cell lines to identify multiple opportunities for drug repurposing: Primary screen for SJ-GBM2 cells (AID 1347091)
Procedure, shortened: as §1

[6] = qHTS of pediatric cancer cell lines to identify multiple opportunities for drug repurposing: Primary screen for A673 cells (AID 1347092); note: nearly all actives have a fitted effect of over 45% in size
Procedure, shortened: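 48 h compound exposure, A673, 500-1,000 cells/well, 37 degrees C/5% CO2. MIPE: 11-point, 0.78 nM-46 µM; NPC: 8-point, 0.59 nM-46 µM (final). Readout CellTiter-Glo luminescence after 15 min RT.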

[7] = qHTS of pediatric cancer cell lines to identify multiple opportunities for drug repurposing: Primary screen for BT-37 cells (AID 1347094); note: series mostly up to about 57 µM
Procedure, shortened: (§2)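 Viability was measured as metabolically active cells after 48 hours of treatment, read by CellTiter-Glo luminescence. Compounds were tested at multiple final concentrations, giving concentration-response curves.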

[8] = qHTS of pediatric cancer cell lines to identify multiple opportunities for drug repurposing: Primary screen for NB-EBc1 cells (AID 1347095)
Procedure, shortened: as §2

[9] = qHTS of pediatric cancer cell lines to identify multiple opportunities for drug repurposing: Primary screen for U-2 OS cells (AID 1347096); note: nearly all actives have a fitted effect of over 50% in size
Procedure, shortened: (§3)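 Cells (500-1,000/well) rested 5 h, then received compounds for 48 h; metabolically active cells were measured by CellTiter-Glo luminescence. Final concentrations spanned up to 46 µM (MIPE, 11-point) or 0.59 nM-46 µM (NPC, 8-point) in primary screens, 11-point in follow-ups.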

[10] = qHTS of pediatric cancer cell lines to identify multiple opportunities for drug repurposing: Primary screen for Saos-2 cells (AID 1347097); note: nearly all actives have a fitted effect of over 40% in size
Procedure, shortened: as §2

[11] = qHTS of pediatric cancer cell lines to identify multiple opportunities for drug repurposing: Primary screen for SK-N-SH cells (AID 1347098); note: nearly all actives have a fitted effect of over 65% in size
Procedure, shortened: as §3

[12] = qHTS of pediatric cancer cell lines to identify multiple opportunities for drug repurposing: Primary screen for NB1643 cells (AID 1347099); note: nearly all actives have a fitted effect of over 50% in size
Procedure, shortened: as §2

[13] = qHTS assay for small molecule agonists of the antioxidant response element (ARE) signaling pathway measured by Nrf2-dependant transcriptional activity (AID 720636; active = well fitted curve in the direction sought with a large enough effect in the repeat runs; an effect the other way counts as inactive or inconclusive;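 note: HepG2 cells with an ARE-driven luciferase reporter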)
Procedure, shortened: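 Cells: ARE-luc HepG2 with Nrf2-responsive luciferase. Medium contained 1% dialyzed FBS. Compound exposure lasted 16 hr at 37 C and 5% CO2, followed by ONE-Glo luciferase detection.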

[14] = qHTS assay for small molecule antagonists of the retinoid-related orphan receptor gamma (ROR-gamma) signaling pathway - cell viability counter screen (AID 720652; active = well fitted curve in the direction sought with a large enough effect in the repeat runs; an effect the other way counts as inactive or inconclusive;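 note: CHO reporter cells with doxycycline-induced ROR-gamma expression; series mostly up to about 92 µM; compound exposure lasted 16 hr before ATP read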)
Procedure, shortened: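 Counter screen in CHO cells carrying TET-inducible ROR-gamma and an ROR response element-luciferase reporter; cells plated 5 hr, compound pinned, doxycycline added, then 16 hr at 37 C. Viability read as intracellular ATP by CellTiter-Glo luminescence.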

[15] = qHTS assay for small molecule agonists of the antioxidant response element (ARE) signaling pathway measured by Nrf2-dependant transcriptional activity - cell viability counter screen (AID 720653; active = well fitted curve in the direction sought with a large enough effect in the repeat runs; an effect the other way counts as inactive or inconclusive); details: ARE-bla HepG2 viability, CellTiter-Glo ATP luminescence, 16 h; stronger effect = lower value
Procedure, shortened: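 Cytotoxicity counter screen: intracellular ATP quantified by CellTiter-Glo luminescence in the same ARE-bla HepG2 plates, after 16 h compound exposure and a 2 h beta-lactamase substrate step.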

[16] = qHTS assay for cell viability of HEK293 cells (AID 743288); details: ATP luminescence (CellTiter-Glo), 18 h, stronger effect = lower value; note: nearly all actives have a fitted effect of over 50% in size
Procedure, shortened: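 Environmental chemicals tested in qHTS format against parental HEK293 cells; 18 h treatment, 37 C; read-out ATP luminescence (CellTiter-Glo), 30 min RT development.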

[17] = qHTS assay for cell viability of the p53RE-bla HCT-116 cell line (AID 743292); note: nearly all actives have a fitted effect of over 55% in size
Procedure, shortened: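 HCT-116 p53RE-bla cells seeded 4,000/well; 5 h at 37 C; compound (DMSO) added; 16 h at 37 C; CellTiter-Glo added, 30 min RT; luminescence read.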

[18] = qHTS Assay for Identifying Gametocytocidal Compounds (AID 743244);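 note: actives lower the fluorescent signal which means gametocytes are killed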; details: P. falciparum 3D7 stage III-V gametocytes, alamarBlue, 72 h; max response: stronger effect = lower value
Procedure, shortened: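 A resazurin-based viability read-out was applied to mature P. falciparum gametocytes: 72 h compound treatment, then 24 h dye incubation, with falling fluorescence signalling gametocytocidal effect.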

## CCOc1ccc2nc(SCCN3CCOCC3)[nH]c2c1
[1]
  Potency: inactive

## CC1CCC2C(C(=O)O)=COC(O[C@@H]3O[C@H](CO)[C@@H](O)[C@H](O)[C@H]3O)C12 (stereo partly specified)
[1]
  Potency: inactive

## O=C(O)COCCN1CCN([C@H](c2ccccc2)c2ccc(Cl)cc2)CC1
[1]
  Potency: inactive

## C[C@]12C[C@@H](O)[C@@H]3C[C@@]1(O[C@@H]1O[C@H](CO)[C@@H](O)[C@H](O)[C@H]1O)[C@]3(COC(=O)c1ccccc1)C(=O)O2
[1]
  Potency: inactive

## Cc1csc(NC(=O)c2ccc(COc3cccc(Cl)c3)o2)n1
[1]
  Potency: inactive

## CCc1ccc(Cc2ccc3c(c2)[C@]2(OC3)O[C@H](CO)[C@@H](O)[C@H](O)[C@H]2O)cc1
[1]
  Potency: inactive

## COc1ccc2[nH]c3c(-c4cccc5ccccc45)nccc3c2c1
[1]
  Potency: 0.92 µM (active)

## COC(=O)C1=COC(OC2OC(CO)C(O)C(O)C2O)C2C1C=CC2(O)CO (stereo unspecified)
[1]
  Potency: inactive

## COc1cc2c(cc1O)CC[C@H]1[C@@H]2CC[C@]2(C)[C@H](O)CC[C@@H]12
[1]
  Potency: 1.3 µM (active)

## O=C(/C=C/c1ccc(O)cc1)OC1[C@H](O)CC(O)(C(=O)O)C[C@H]1O (stereo partly specified)
[1]
  Potency: inactive

## CC(C)CCC(=O)CC1c2ccccc2C(=O)N1c1ccc2ccc(Cl)nc2n1 (stereo unspecified)
[1]
  Potency: inactive

## C[C@@H]1C[C@@H](O)[C@@]23CO[C@@H](O)[C@@H]2CCC[C@@H]3[C@@]12C[C@@H](c1ccoc1)OC2=O
[1]
  Potency: inactive

## C[C@@H]1O[C@@H](O[C@@H]2[C@@H](O)[C@H](O[C@H]3[C@H](O[C@H]4CC[C@@]5(C)C(CC[C@]6(C)C5CC=C5[C@@H]7CC(C)(C)CC[C@]7(C(=O)O[C@@H]7O[C@H](CO)[C@@H](O)[C@H](O)[C@H]7O[C@@H]7O[C@@H](C)[C@H](O[C@@H]8O[C@@H](C)[C@H](O)[C@@H](O)[C@H]8O)[C@@H](O)[C@H]7O)CC[C@]56C)[C@@]4(C)CO)O[C@H](C(=O)O)[C@@H](O)[C@@H]3O)O[C@H](CO)[C@H]2O)[C@H](O)[C@H](O)[C@H]1O (stereo partly specified)
[1]
  activity change, negative = cytotoxicity: 9.26% [at 9.29 µM]

## OCC(CO[C@@H]1O[C@H](CO)[C@@H](O)[C@H](O)[C@H]1O)c1ccc2c(c1)OCO2 (stereo partly specified)
[1]
  Potency: inactive

## O=C(O)c1ccccc1NCCc1ccccc1
[2]
  Potency: inactive
[3]
  outcome: inactive
[4]
  outcome: inactive
[5]
  outcome: inactive
[6]
  Potency: inactive
[7]
  outcome: inactive
[8]
  outcome: inactive
[9]
  outcome: inactive
[10]
  Potency: inactive
[11]
  Potency: inactive
[12]
  Potency: inactive

## O=C1CC2(CCCC2)[C@H](O)C(=O)N1CCCCN1CCN(c2ncccn2)CC1
[1]
  Potency: inactive

## C/C=C/C=C/C(O)=C1\C(O)=C(C)C(=O)[C@@]2(C)OC(=O)[C@@](C)(NC(=O)/C=C/C(=O)O)[C@@H]12
[1]
  Potency: inactive

## C=C(C)C1CC[C@]2(C(=O)O)CC[C@]3(C(=O)O)[C@H](CCC4[C@@]5(C)CC[C@H](O)C(C)(C)C5CC[C@]43C)C12 (stereo partly specified)
[1]
  Potency: inactive

## CC(O)/C=C/C1OC(=O)CC1Nc1ccc(C(=O)O)cc1 (stereo unspecified)
[1]
  Potency: inactive

## CC(=O)O[C@@H]1CC(C)=C2[C@H]1[C@H](C)CC[C@H]2/C=C(\C)C(=O)O
[13]
  outcome: inactive
[14]
  outcome: inactive
[15]
  max response: -16.1%
[16]
  max response: -5.49%
[17]
  outcome: inactive
[1]
  Potency: inactive

## COc1ncc(Nc2ncc([C@@H](C)N3CCN(S(C)(=O)=O)CC3)cc2-c2nc(C)nc(N)n2)cc1F
[1]
  Potency: 6.51 µM (active)

## CC1(C)CC[C@]2(C(=O)O[C@@H]3O[C@H](CO[C@@H]4O[C@H](CO)[C@@H](O)[C@H](O)[C@H]4O[C@@H]4O[C@H](CO)[C@H](O)[C@H](O)[C@H]4O)[C@@H](O)[C@H](O[C@@H]4O[C@H](CO)[C@@H](O)[C@H](O)[C@H]4O)[C@H]3O)CC[C@]3(C)C(=CCC4[C@@]5(C)CC[C@H](O[C@@H]6OC[C@@H](O)[C@H](O)[C@H]6O)[C@@](C)(C(=O)O)C5CC[C@]43C)[C@@H]2C1 (stereo partly specified)
[1]
  outcome: inactive [at 9.29 µM]

## CC(=O)O[C@H]1C(=O)[C@@]2(C)[C@H]([C@H](OC(=O)c3ccccc3)[C@]3(O)C[C@H](OC(=O)[C@H](O)[C@@H](NC(=O)c4ccccc4)c4ccccc4)C(C)=C1C3(C)C)[C@]1(OC(C)=O)CO[C@@H]1C[C@@H]2O
[13]
  outcome: inactive
[15]
  max response: -7.37%
[18]
  max response: -7.34%
[16]
  max response: -10.4%
[17]
  outcome: inactive
[1]
  Potency: 0.873 µM (active)

## COc1ccc([C@@H]2OC[C@H]3[C@@H]2CO[C@@H]3c2ccc(OC3OC(CO)C(O)C(O)C3O)c(OC)c2)cc1OC (stereo partly specified)
[1]
  Potency: inactive

## C=CC(C)(C)c1[nH]c2ccccc2c1C[C@@H]1NC(=O)[C@H](Cc2c[nH]c3ccccc23)NC1=O
[1]
  Potency: inactive

## O=C(O)/C=C/c1cc2c(cc1O[C@@H]1O[C@H](CO)[C@@H](O)[C@H](O)[C@H]1O)OCO2
[1]
  Potency: inactive
